# Experimental data reported in the supplement of paper PMC6555819.
# Legend:
# Experiment in all cases: PBM binding z-score (relative to random genomic background probes); higher = stronger binding; sequences stand for … in GC…GCGATTGACAGCGTAGAATGAAGG
# [1] = test system: FXR:RXRa (NR concentration 270 nM, RXRa partner concentration 90 nM)
# In short: (§1)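 Random background probes are the reference for binding z-scores. These scores derive from regression-normalized fluorescence on custom Agilent 4×180K protein-binding microarrays incubated 1 h with ligand-free nuclear receptor dimers. Binding was detected with antibodies against each partner (one per run).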
# [2] = test system: LXRa:RXRa (NR concentration 270 nM, RXRa partner concentration 90 nM)
# In short: as §1
# [3] = test system: LXRa homodimer (NR concentration 270 nM)
# In short: as §1
# [4] = test system: LXRb:RXRa (NR concentration 270 nM, RXRa partner concentration 90 nM)
# In short: as §1
# [5] = test system: LXRb homodimer (NR concentration 270 nM)
# In short: as §1
# [6] = test system: PPARa:RXRa (NR concentration 270 nM, RXRa partner concentration 90 nM)
# In short: as §1
# [7] = test system: PPARg:RXRa (NR concentration 180 nM, RXRa partner concentration 90 nM)
# In short: as §1
# [8] = test system: PPARg:RXRa 270nM:90nM, anti-RXR (NR concentration 270 nM, RXRa partner concentration 90 nM)
# In short: as §1
# [9] = test system: PPARg:RXRa 30nM:10nM, anti-RXR (NR concentration 30 nM, RXRa partner concentration 10 nM)
# In short: as §1
# [10] = test system: PPARg:RXRa 90nM:30nM, anti-RXR (NR concentration 90 nM, RXRa partner concentration 30 nM)
# In short: as §1
# [11] = test system: PPARg:RXRa DBDmut IVT, anti-RXR (DBD mutation: RXRa K156A/R161A, NR concentration 270 nM, RXRa partner concentration 90 nM)
# In short: as §1
# [12] = test system: PPARg:RXRa IVT, anti-PPARg (NR concentration 270 nM, RXRa partner concentration 90 nM)
# In short: as §1
# [13] = test system: PPARg DBDmut:RXRa IVT, anti-PPARg (DBD mutation: PPARg1 K132A/R137A, NR concentration 270 nM, RXRa partner concentration 90 nM)
# In short: as §1
# [14] = test system: PPARg DBDmut IVT, anti-PPARg (DBD mutation: PPARg1 K132A/R137A, NR concentration 270 nM)
# In short: as §1
# [15] = test system: PPARg homodimer (NR concentration 180 nM)
# In short: as §1
# [16] = test system: PXR:RXRa (NR concentration 270 nM, RXRa partner concentration 90 nM)
# In short: as §1
# [17] = test system: PXR homodimer (NR concentration 270 nM)
# In short: as §1
# [18] = test system: RARa:RXR (NR concentration 270 nM, RXRa partner concentration 90 nM)
# In short: as §1
# [19] = test system: RARa homodimer (NR concentration 270 nM)
# In short: as §1
# [20] = test system: RARb:RXRa (NR concentration 270 nM, RXRa partner concentration 90 nM)
# In short: as §1
Sequence,PBM binding z-score [1],PBM binding z-score [2],PBM binding z-score [3],PBM binding z-score [4],PBM binding z-score [5],PBM binding z-score [6],PBM binding z-score [7],PBM binding z-score [8],PBM binding z-score [9],PBM binding z-score [10],PBM binding z-score [11],PBM binding z-score [12],PBM binding z-score [13],PBM binding z-score [14],PBM binding z-score [15],PBM binding z-score [16],PBM binding z-score [17],PBM binding z-score [18],PBM binding z-score [19],PBM binding z-score [20]
CGTCAAAGTTCAAGGTAACTTAACAGAAAGCAGC,6.07,5.46,2.56,3.35,0.919,4.5,4.23,4.97,1.81,3.84,0.535,1.52,0.657,0.0202,2.33,3.79,2.37,3.17,1.69,4.89
ATCGAAAGGTCGTAGGTGAGTATACCCACCCGAA,5.3,4.31,0.335,3.11,0.812,5.14,4.11,4.56,1.68,3.46,-0.212,2.34,1.08,0.645,1.97,3.12,0.577,4.04,0.489,3.76
CAAACTAGGTCACAAAGGTCAAAGTCCGTGCGTA,7.43,6.7,7.48,6.59,3,6.49,10.3,8.31,7.58,8.55,8.59,8.71,2.54,2.7,7.19,6.69,11.9,7.63,4.27,5.46
TCATAAAGGTAATACAGGTGAAAGTCGGCATCTA,1.53,2.4,0.378,1.49,0.311,2.48,1.23,3,4.29,3.61,3.29,2.39,0.311,0.578,1.44,1.05,0.48,1.52,0.815,1.43
TTACCAAGGTGAGATGAGGTCGTTGATCCAACTC,1.78,1.68,-0.0824,1.1,-0.44,2.03,0.772,1.32,0.775,1.01,1.15,2.16,-0.0123,0.496,0.827,5.21,0.58,2.44,0.0224,1.83
TCTAGTTGGTCAAAGGTAACACACTCGAAATGCG,1.27,1.4,0.707,1.5,0.561,4,8.12,7.77,6.85,8.85,3.54,3.93,1.52,1.17,2.03,1.34,0.784,1.93,1.72,1.86
AGAATGAGGTTAAGATCACGGAAACAGAATACAT,2.44,1.8,0.0665,1.91,0.115,3.74,2.6,2.66,1.17,2.11,3.1,2.73,1.28,0.711,1.19,1.28,0.346,2.31,0.826,2.24
TCATATAGGTAATACAGATGAAAGTCGGCATCTA,0.463,0.531,0.032,0.521,0.268,1.08,1.47,1.93,4.02,2.97,3.53,2.32,1.22,1.05,0.725,0.46,0.387,0.646,1.28,0.19
TCTTGTAGATCACAGGTTAAGAAAGCCGAAGCCT,0.701,0.575,-0.161,0.714,-0.0792,2.09,2.74,4.44,3.81,4.64,2.16,1.8,0.9,0.0684,0.447,0.186,-0.359,0.737,-0.789,0.464
TTACCAAGGTGAGCTGAGGTCGTAGATCCAACTC,2.54,0.614,-0.687,0.401,-1.29,1.78,0.268,0.85,-0.191,0.588,0.925,1.67,-0.714,-0.674,-0.332,4.2,-0.58,2.1,-0.84,1.85
TCTTGTAGATCAAGAGGAGGTTAAGAAAGATCGA,0.338,0.95,-0.0702,0.725,-0.517,1.22,-0.0325,1.24,2.38,1.6,1.29,0.615,0.0065,0.335,0.153,0.769,-0.0434,1.09,0.139,0.364
GCTAGCAGGCCATTTGGGTCACTTAATGACGGGC,0.0717,-0.185,-0.464,-0.142,-0.905,1.16,0.67,0.681,-0.515,0.00792,1.56,1.89,-0.44,-0.938,-0.528,0.407,-0.077,0.758,-1.06,1.3
TCTTGTAGATCAGCAGGTTGAGAAAGCTGGCCAA,0.242,0.0309,-0.346,-0.0211,-0.546,0.457,-0.781,1.1,2.58,1.75,1.7,-0.16,-1.19,-1.18,-0.343,0.181,-0.51,0.426,-0.127,-0.0315
CGAACTAGGTCAAGGACTGTGAATCTCCGCACGC,3.02,2.02,-0.179,1.36,-0.152,4.37,7.06,6.47,4.05,5.99,8.18,8.06,0.764,0.958,1.34,0.92,-0.392,1.78,0.232,4.01
TCGAGTAGGTTAGGCGGGGCATTCAGCCAACATA,0.223,0.211,-0.616,0.946,0.912,0.687,-0.0188,0.886,0.825,0.705,1.73,1.84,0.466,0.361,-0.143,0.191,-0.273,0.0737,-0.554,0.48
